The panel holds about 79,000 compounds, 15% with a hit somewhere; the sample as a whole holds those more often. Values without a mark were called inactive. Calls of active or inactive are those of the source. Cut-off read from the data, not from the text of the source: active = growth inhibition above about 70%; inactive = the rest.

The nature of assay [1]: NCI Yeast Anticancer Drug Screen. Data for the rad50 strain (AID 155).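 Note: 0% = growth of vehicle-only cultures of the same strain.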 The conditions noted are these: S. cerevisiae rad50 strain growth inhibition; at 50.0 µM; active compounds read high. Put shortly: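 Growth of the mutant yeast was measured after compound exposure and referenced to vehicle-treated cultures.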
The nature of assay [2]: NCI Yeast Anticancer Drug Screen. Data for the mec2-1 strain (AID 157). The conditions noted are these: S. cerevisiae mec2-1 strain, at 50.0 µM, active compounds read high. Put shortly: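 Readout is yeast growth inhibition, normalised to vehicle-treated controls, in the mec2-1 strain exposed to compound.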
A short description of assay [3]: NCI Yeast Anticancer Drug Screen. Data for the sgs1 mgt1 strain (AID 161).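 Note: 0% = growth of cultures given vehicle only.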 The conditions noted are these: S. cerevisiae sgs1 mgt1 strain, at 50.0 µM, active compounds read high. A digest of the protocol: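 Growth of a repair-deficient yeast mutant was monitored after compound treatment and expressed as inhibition relative to vehicle-treated cultures.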
Assay [4] is described as follows: NCI Yeast Anticancer Drug Screen. Data for the cln2 rad14 strain (AID 165).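 Note: 0% = growth equal to vehicle treated cultures.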 The conditions noted are these: S. cerevisiae cln2 rad14 strain, at 50.0 µM, active compounds read high. A digest of the protocol:
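Relative to vehicle controls, growth inhibition of compound-treated cln2 rad14 yeast was recorded.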

The nature of assay [5]: NCI Yeast Anticancer Drug Screen. Data for the bub3 strain (AID 167). As to conditions: S. cerevisiae bub3 mutant strain, at 50.0 µM, active compounds read high. A digest of the protocol:
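Whole-cell yeast assay. The mutant strain was incubated with compounds, and growth inhibition was determined by comparison with vehicle-treated cells.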

A short description of assay [6]: NCI Yeast Anticancer Drug Screen. Data for the mlh1 rad18 strain (AID 175). As to conditions: S. cerevisiae mlh1 rad18 strain growth inhibition; at 50.0 µM; active compounds read high. Put shortly: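 Test agents were incubated with a yeast strain of defined genotype (DNA damage repair defect). Inhibition of growth was derived by comparison with vehicle-exposed cultures.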

Take `CCNCCc1ccc(N)cc1`: the growth inhibition was 5.05% in assay [1]; -2.95% in assay [2]; 0.8% in assay [3]; -6.75% in assay [4]; 1.85% in assay [5]; -2.65% in assay [6].

Take `CC(Br)[N+](=O)[O-]` (stereo unspecified): the growth inhibition in assay [1] was 28.8%; in assay [2], 4.9%; in assay [3] it was 5.4%; in assay [4], 13.8%; in assay [5], -8.7%; in assay [6], 5.35%.

As for `CN(C)c1ccc([N+](=O)[O-])c([N+](=O)[O-])c1`, the growth inhibition in assay [1] is -14.8%; in assay [2], -12.5%; in assay [3], -7.75%; in assay [4] it was 7.95%; in assay [5] it was -12.4%; in assay [6] it was -3.05%.

With `COc1ccc2c(c1OC(C)=O)-c1cc(OC(C)=O)cc3c1C(C2)N(C(=O)CN(CCCl)CCCl)CC3` (stereo unspecified), the growth inhibition in assay [1] was -6.4%; in assay [2], -6%; in assay [3], -1.95%; in assay [4], -13%; in assay [5] it was -0.05%; in assay [6], -6.6%.

For `O=S1(=O)CC2(N3CCOCC3)C3CCC(C3)C21` (stereo unspecified), the growth inhibition was 24% in assay [1]; 4.6% in assay [2]; 0.6% in assay [3]; -0.4% in assay [4]; 9.15% in assay [5]; 11.6% in assay [6].

Consider `O=Cc1ccccc1O.[Nd]`, for which the growth inhibition was -0.65% in assay [1]; -33.6% in assay [2]; 17.2% in assay [3]; 6.65% in assay [4]; 3.9% in assay [5]; 6.6% in assay [6].

With `CCC[CH2][Sn]([CH2]CCC)([CH2]CCC)[CH2]CCNCCCN(C)C`, the growth inhibition was 99.3% (active) in assay [1]; 99.7% (active) in assay [2]; 99.5% (active) in assay [3]; 99% (active) in assay [4]; 98.8% (active) in assay [5]; 99.2% (active) in assay [6].

As to `CC[N+](CC)(CC)CC#CC[N+](CC)(CC)CC`, the growth inhibition is 5.65% in assay [1]; 5% in assay [2]; 14.3% in assay [3]; 1.45% in assay [4]; 12.8% in assay [5]; 6.1% in assay [6].

With `COc1ccccc1-n1c(C)nc2ccccc2c1=O`, the growth inhibition in assay [1] is -5%; in assay [2] it was -19.6%; in assay [3] it was 6.2%; in assay [4] it was 2.8%; in assay [5], 19.7%; in assay [6], 4.8%.

For the molecule `C#CC(=O)[O][Sn]([c]1ccccc1)([c]1ccccc1)[c]1ccccc1`, the growth inhibition is 99% (active) in assay [1]; 99.1% (active) in assay [2]; 99.3% (active) in assay [3]; 99.2% (active) in assay [4]; 98.9% (active) in assay [5]; 99% (active) in assay [6].

On to `CCC(C)(C)C(=O)Nc1cccc(OC(=O)NC)c1`, for which the growth inhibition was 2.1% in assay [1]; -9.1% in assay [2]; 9.85% in assay [3]; -3.35% in assay [4]; 13.2% in assay [5]; -16.9% in assay [6].

In the case of `O.O=[N+]([O-])O.[NH2-].[NH2-].[Pt+2]`, the growth inhibition was 22.9% in assay [1]; 20.4% in assay [2]; 8.6% in assay [3]; 15.2% in assay [4]; 4.55% in assay [5]; 31.4% in assay [6].

Take `O=C1/C(=C\c2ccccc2)C2OCC=C3CN4CCC56c7ccccc7N1C5C2C3CC46` (stereo unspecified): the growth inhibition is -18.6% in assay [1]; -33.1% in assay [2]; -3.9% in assay [3]; -3.25% in assay [4]; -19.9% in assay [5]; -9.05% in assay [6].

Regarding `COc1ccc(C(O)(C(=O)O)c2ccc(OC)c(OC)c2)cc1OC`, the growth inhibition in assay [1] was 5.6%; in assay [2], -1.25%; in assay [3], -1.7%; in assay [4], -13.9%; in assay [5] it was 8%; in assay [6] it was 0.2%.

With `Cn1cc(C(=O)C[n+]2ccccc2)c2ccccc21`, the growth inhibition was -20.4% in assay [1]; -0.45% in assay [2]; -18.3% in assay [3]; 3.7% in assay [4]; -30.1% in assay [5]; -5.45% in assay [6].

Regarding `N/C(=N\NC(=O)c1ccc([N+](=O)[O-])cc1)N[N+](=O)[O-]`, the growth inhibition in assay [1] was -11.1%; in assay [2], -12.2%; in assay [3] it was -3.65%; in assay [4], 28.8%; in assay [5], 11.2%; in assay [6] it was 1.75%.

As to `[Se]=[Mo]=[Se]`, the growth inhibition in assay [1] was -10.2%; in assay [2], -8.3%; in assay [3], -29.9%; in assay [4], -18%; in assay [5] it was -7.05%; in assay [6] it was -33.9%.

As to `OCC(Br)CBr` (stereo unspecified), the growth inhibition in assay [1] is 40.9%; in assay [2] it was 0.35%; in assay [3], -3.6%; in assay [4], -62.6%; in assay [5], -11.7%; in assay [6], -4.5%.

`C[C@]12CC[C@H]3[C@@H](CCC4=C(Br)C(=O)CC[C@@H]43)[C@@H]1CC[C@@H]2O`: the growth inhibition in assay [1] is 9.5%; in assay [2], 2.3%; in assay [3], 10.6%; in assay [4], -19.6%; in assay [5], 2.5%; in assay [6] it was 19.1%.

Regarding `CC(C)CC(C)(C)COP(=S)(OCC(C)(C)CC(C)C)OCC(C)(C)CC(C)C`, the growth inhibition in assay [1] was 13.6%; in assay [2], -15%; in assay [3], 0.8%; in assay [4], -37%; in assay [5] it was -8.75%; in assay [6], 10.6%.

As for `[CH3][Sb]1([CH3])([I])[CH2]CC[CH2]1`, the growth inhibition in assay [1] is -6.55%; in assay [2], -5.35%; in assay [3], -5.75%; in assay [4], -11.1%; in assay [5] it was 27.2%; in assay [6], 33.9%.

For `COc1ccc2c(c1O)CN1CCc3cc4c(cc3C1C2)OCO4` (stereo unspecified), the growth inhibition was 40.5% in assay [1]; 22.1% in assay [2]; 28.6% in assay [3]; 25.9% in assay [4]; 43.2% in assay [5]; 19.9% in assay [6].

Regarding `O=NNc1ncc([N+](=O)[O-])cn1`, the growth inhibition in assay [1] is -1.05%; in assay [2] it was 5.35%; in assay [3], -5.9%; in assay [4] it was -23.4%; in assay [5], -5%; in assay [6] it was -8.4%.

Regarding `CCOP(=O)(CCP(=O)(OCC)OCC)OCC.C[CH2][Sn]([Cl])([Cl])[CH2]C`, the growth inhibition in assay [1] is 42.9%; in assay [2], 52.1%; in assay [3] it was 45.5%; in assay [4], 46%; in assay [5], 42.1%; in assay [6] it was 41%.

Turning to `CN(C)CCNc1nc2c(no[n+]2[O-])c2ccccc12`, the growth inhibition is -28.9% in assay [1]; -24.8% in assay [2]; -14.3% in assay [3]; -12.8% in assay [4]; 3.35% in assay [5]; -19.9% in assay [6].

Consider `CC(C)(C)OO`, for which the growth inhibition in assay [1] was 5.35%; in assay [2] it was 7.05%; in assay [3], 0.95%; in assay [4], -0.6%; in assay [5] it was 22.4%; in assay [6] it was -17%.

In the case of `O=C1NC(=S)NC(=O)C1=Cc1ccc2ccccc2n1`, the growth inhibition is -7.9% in assay [1]; -0.6% in assay [2]; 1.55% in assay [3]; 8.4% in assay [4]; -6.35% in assay [5]; -16.4% in assay [6].

In the case of `O=NN(CCCl)C(=O)O`, the growth inhibition in assay [1] is 5.55%; in assay [2], -9.05%; in assay [3] it was -5.25%; in assay [4] it was -42.8%; in assay [5], 10.9%; in assay [6], 11.9%.

For `CN(C)C1(c2ccc3ccccc3c2)CSC1`, the growth inhibition in assay [1] is -0.4%; in assay [2], -16.6%; in assay [3], 0.55%; in assay [4], -16.2%; in assay [5], -29.8%; in assay [6] it was 2.25%.

Consider `C=C(C)c1ccccc1` (tested in a mixture with another compound), for which the growth inhibition is 28% in assay [1]; 9.05% in assay [2]; -19.9% in assay [3]; -8.8% in assay [4]; -3.2% in assay [5]; 10.6% in assay [6].

Take `CCCCOP(=O)(/C=C/c1cccs1)OCCCC`: the growth inhibition in assay [1] is 81.2% (active); in assay [2], 37%; in assay [3] it was 79% (active); in assay [4], 7.95%; in assay [5], 61.5%; in assay [6], 37.1%.

`C[As+](C)(C)c1ccc(Br)c([N+](=O)[O-])c1`: the growth inhibition in assay [1] was 7.6%; in assay [2] it was -0.85%; in assay [3], -6%; in assay [4] it was -13.2%; in assay [5] it was -1.3%; in assay [6], 10.9%.

On to `CC(Cl)CNC1c2ccccc2CC1O` (stereo unspecified), for which the growth inhibition is -4.4% in assay [1]; -7.8% in assay [2]; -1.45% in assay [3]; -18.6% in assay [4]; -6.4% in assay [5]; 5.45% in assay [6].

For the molecule `CCCC/C=C/C=C/C=C/CCCCCCCC(=O)OCC(COC(=O)CCCCCCC/C=C/C1C=CC(CCCC)C(C(=O)O)C1C(=O)O)OC(=O)CCCCCCC/C=C/C=C/C=C/CCCC` (stereo unspecified) (tested in a mixture with another compound), the growth inhibition in assay [1] was -10.8%; in assay [2] it was -20.1%; in assay [3], 4.55%; in assay [4] it was -3.85%; in assay [5], 7.6%; in assay [6] it was -0.45%.

With `[O-][Cl+3]([O-])([O-])O.[O-][n+]1c2ccccc2nc2ccccc21.[Zn+2]`, the growth inhibition is 58.1% in assay [1]; 36.1% in assay [2]; 18.6% in assay [3]; 14.8% in assay [4]; 28.3% in assay [5]; 41.5% in assay [6].

Turning to `CCC1c2cc(O)c(OC)cc2CCN1C` (stereo unspecified), the growth inhibition in assay [1] was -7.7%; in assay [2] it was -0.9%; in assay [3], 2.45%; in assay [4], -14.9%; in assay [5], -7.75%; in assay [6], -8%.
